Our source for the inhibition values is PubChem BioAssay AID2129 (The Scripps Research Institute Molecular Screening Center, 2009).

Among all 320,000 compounds or so, about 2,200 (0.69%) were called active. Shown is part of a subset that was picked to be rich in actives. Unmarked numbers belong to inactive results.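 The calls were made as follows: active = inhibition above the mean of all tested compounds plus 3 SD, cutoff set per campaign (cut at about 30% in these data); inactive = the rest.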

The target in this assay is Bcl-2-like protein 1 (Homo sapiens) (UniProt Q07817). The assay can be described thus: Bcl-xL/Bim BH3 interaction blockers – biochemical, fluorescence polarization, HTS, primary screen (AID 2129).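 Also: 0% = DMSO wells and 100% = unlabeled Bim-BH3 peptide competitor; inhibitors lower millipolarization by displacing the labeled peptide.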 The following applies: GST-Bcl-xL / FITC-Bim BH3 peptide fluorescence polarization; at 10.9 µM; active compounds read high. On the technique in general: Polarisation of emitted light reports the rotation of a fluorescent probe.
Chain of Bcl-2-like protein 1 (Homo sapiens) (Q07817 whole entry, looked up): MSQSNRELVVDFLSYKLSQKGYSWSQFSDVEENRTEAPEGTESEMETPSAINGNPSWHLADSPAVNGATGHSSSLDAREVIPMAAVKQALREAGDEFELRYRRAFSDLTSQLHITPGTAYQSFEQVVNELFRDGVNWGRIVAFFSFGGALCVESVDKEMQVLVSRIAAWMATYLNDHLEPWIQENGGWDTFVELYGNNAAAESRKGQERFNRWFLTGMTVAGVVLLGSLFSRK
In the case of `CC(=O)Nc1ccc(NS(=O)(=O)c2cc(C)sc2C)cc1`, the inhibition was 1.44%. `Cc1ccc(NC(=O)CSc2nc(=O)n(CCN(C)C)c3c2CCCC3)c(C)c1`: the inhibition is 0.09%. On to `CC(C)(C)c1cc2cccnc2n1Cc1cccc(F)c1`, for which the inhibition was 7.39%. For `C=CCN(C(=O)Nc1ccc2oc(C)nc2c1)c1ccccc1` the value was 13.5%.

With `NC(=O)c1nsc(C(=O)N(CC(=O)NCc2ccc(F)cc2)Cc2ccco2)c1N`, the inhibition was 1.4%. With `Cc1cccc(OCC(=O)NCC(=O)N/N=C/c2ccc(N(C)C)cc2)c1`, the inhibition was 2.63%.

Turning to `CC(C)(CSc1nncn1/N=C/c1ccco1)NS(=O)(=O)c1ccc(Cl)cc1`, the inhibition is 4.42%. For `CC(C)(C)C1CCc2c(sc3nc(SCC(N)=O)nc(N)c23)C1` (stereo not given) the value was 0.88%. For `CCCN1CC=C2C(C#N)=C(N)C(C#N)(C#N)C(c3cc(OC)ccc3OC)C2C1` (stereo not given) the value was 68.3% (active); for `Cc1oc2c(C)c3oc(=O)c(CC(=O)N[C@@H](CC(C)C)C(=O)N[C@@H](Cc4ccccc4)C(=O)O)c(C)c3cc2c1C`, 10.3%; for `Cc1ccc(CNC(=O)C(=O)c2cn(CC(=O)N3CCCC3)c3ccccc23)cc1`, 5.15%. In the case of `COc1cc(C(=O)NCc2ccc3c(c2)cc(C)n3C)cc(OC)c1OC`, the inhibition was 33.2% (active).

As for `COc1cc(SC)ccc1C(=O)Nc1cc(C)ccn1`, the inhibition was -0.05%. For `CC(NC(=O)CSc1nc2c(cc1C#N)CN(C)CC2)c1ccccc1` (stereo not given) the value was 36.7% (active); for `Cc1ccccc1N1C(=O)C2ON(c3ccccc3)C(c3ccncc3)C2C1=O` (stereo not given), 4.04%. With `CCCCCCCCCOC1OC(CO)C(O)C(O)C1NC(C)=O` (stereo not given), the inhibition was 0.06%. For `Cc1ccc(C(=O)NC(=S)Nc2ccccc2C)cc1` the value was 2.65%; for `O=C(C1CCN(S(=O)(=O)c2ccc(Br)s2)CC1)N1CCN(C2CCCCC2)CC1`, 3.57%; for `CCCc1cc(=O)[nH]c(SCC(=O)N2CCN(S(=O)(=O)c3ccc(C)cc3C)CC2)n1`, 3.73%.

Turning to `O=c1cc(CO)oc(C(Nc2cccc([N+](=O)[O-])c2)c2ccccn2)c1O` (stereo not given), the inhibition was 13.9%. `Cc1c(Cl)cnc(NC(=O)COC(=O)c2ccc(S(=O)(=O)NCc3ccco3)cc2)c1Cl`: the inhibition is 35.9% (active). For the molecule `COc1ccc(-c2cc(C(=O)N(C)Cc3ccccc3)c3ccccc3n2)cc1`, the inhibition is 4.34%. Regarding `COc1ccc2cc1Oc1ccc(cc1)C[C@H]1c3cc(c(OC)cc3CCN1C)Oc1c(O)c(OC)cc3c1[C@H](C2)N(C)CC3`, the inhibition is 6.82%. `O=C(O)c1cc(Cl)c(Cl)cc1C(=O)Nc1cccc2ncccc12`: the inhibition is 5.65%.

Turning to `COc1ccc(C(=O)N(Cc2ccccc2)c2ccc(C)cc2)cc1S(=O)(=O)N1CCOCC1`, the inhibition was 5.85%. Take `CCN(CC)CCNC(=O)c1ccc(NC(=O)c2c(F)cccc2Cl)cc1`: the inhibition was -0.4%. For `N#CCc1c(C#N)c(N)nc(N2CCCC2)c1C#N` the value was 1.69%; for `NNC(=O)c1oc2nc(-c3ccccc3)cc(-c3ccco3)c2c1N`, -35.7%; for `NS(=O)(=O)c1ccc(NC(=O)COC(=O)c2cc3ccccc3oc2=O)cc1`, 3.99%.

`CC[C@]1(O)CC2CN(CCc3c([nH]c4ccccc34)[C@@](C(=O)OC)(c3cc4c(cc3OC)N(C=O)[C@H]3[C@@](O)(C(=O)OC)[C@H](OC(C)=O)[C@]5(CC)C=CCN6CC[C@]43[C@@H]65)C2)C1` (stereo not given in full): the inhibition is 15%.

With `O=C(COc1ccc(Cl)cc1)NCCS(=O)(=O)N1CCN(c2ccc(F)cc2)CC1`, the inhibition was 5.68%.

As for `NS(=O)(=O)c1ccc(NC(=O)COC(=O)c2c3c(nc4ccccc24)/C(=C\c2ccc4c(c2)OCO4)CCC3)cc1`, the inhibition is 34.1% (active). With `O=C(C[n+]1cc(Br)cc2ccccc21)c1ccc(F)cc1`, the inhibition was 62.8% (active). For `CCOC(=O)[C@@H]1[C@H]2COc3cc(OC)ccc3[C@@H]2N2C(=O)N(c3cccc(C)c3)C(=O)[C@@]12C` the value was 3.42%; for `CNC(C)C#Cc1ccc2sc3cc(OC)c(OC)cc3c(=O)c2c1` (stereo not given), 0.94%. `CCCC1OC23CCCCC2C(C#N)(C#N)C1(C#N)C(=N)O3` (stereo not given): the inhibition was 82.8% (active). For `Cc1c(NC(=S)NC(=O)CCc2ccccc2)c(=O)n(-c2ccccc2)n1C` the value was 1.79%. For `CC1(C)c2[nH]c3ccccc3c2C[C@H]2C(=O)N(N)CC(=O)N21` the value was 1.69%. In the case of `COC(=O)C1CCN(C(=O)c2cc(=O)[nH]c3ccccc23)CC1`, the inhibition is 1.35%. For the molecule `O=C(NCCSCc1ccccc1)c1ccc(Cl)c(S(=O)(=O)N2CCOCC2)c1`, the inhibition is 1.38%.

With `CCCc1cc(=O)[nH]c(SCC(=O)c2c(N)n(CC(C)C)c(=O)n(C)c2=O)n1`, the inhibition is -0.53%. For `CCCC(C)c1nnc(NC(=O)C2CC(=O)N(c3ccc(OCC)cc3)C2)s1` (stereo not given) the value was 7.2%. For `Cc1noc(C)c1CSCC(=O)Nc1nc2ccc(Oc3ccccc3)cc2s1` the value was 3.02%.

In the case of `O=c1ccc2c(-c3ccccc3S(=O)(=O)O)c3ccc(O)c(O)c3oc-2c1O`, the inhibition is 92.5% (active).

Consider `O=C1CCC(=O)N1CCOP1(=O)COc2ccccc2OC1`, for which the inhibition is 4.75%. For `Cc1ccc(NS(=O)(=O)c2ccc3c(c2)NC(=O)CO3)cc1` the value was 0.04%; for `COc1ccccc1NC(=O)C[n+]1ccccc1`, -1.13%; for `CCCCC1=CC2=CC(=O)C(C)(OC(=O)CC)C(=O)C2=CN1CCCOC(C)C` (stereo not given), 25.5%. For `COCCn1c(N)c(N(Cc2ccccc2)C(=O)C2CCCCC2)c(=O)[nH]c1=O`, the inhibition is -0.25%. For `O=C(N/N=C/c1sc(N2CCCCC2)nc1-c1cccs1)c1cccnc1` the value was -12.1%; for `C[n+]1ccc(C(=O)NCc2ccccc2)cc1`, -12.9%.

For `Cc1sc(NC(=O)c2ccc3ncsc3c2)c(C(N)=O)c1C`, the inhibition is 4.75%. For `Cc1ccc(C(=O)N/N=C\c2cc(Br)c(Br)o2)cn1` the value was 39.1% (active). For `CCOc1cc(/C=C/C(=O)OCC(=O)NCCN2C(=O)CSC2=O)ccc1OCC(C)C` the value was -5%; for `Cc1ccnc(NC(=O)c2ccoc2C)c1`, 32.4% (active); for `COc1ccc(CNC(=O)C(C)NCc2ccccc2Cl)cc1` (stereo not given), 2.09%. `O=C(CSc1nc2ccccc2c(=O)n1-c1ccc(F)cc1)NC1CC1`: the inhibition was 6.71%. Consider `CCOC(=O)/C(=C\c1ccc([N+](=O)[O-])cc1)C(=O)c1cc(C(C)=O)c(Nc2ccccc2)s1`, for which the inhibition is 1.23%. Regarding `Cn1cccc1C(=O)NNC(=O)COc1ccc(Br)cc1`, the inhibition was 1.85%.

As for `O=C(CC1N=C2c3ccccc3N=C(SCc3ccccc3Cl)N2C1=O)NCc1ccco1` (stereo not given), the inhibition is 15%. For `CC1CC(C)CN(S(=O)(=O)c2cccc3nonc23)C1` (stereo not given) the value was 3.55%; for `COc1cc(OC)cc(-c2c(-c3cccs3)c3cc(-c4ccc(OC)cc4F)ccc3n2C)c1`, -0.84%. With `CCOc1ccccc1Nc1ccc2nonc2c1[N+](=O)[O-]`, the inhibition is -3.2%.

For the molecule `Nc1cccc2c1C(=O)N(Cc1nnc(-c3ccccc3Br)o1)C2=O`, the inhibition is 48% (active). Turning to `Cc1ccc(C2(c3ccc(C)cc3)NC(=O)N(Cc3c(C)noc3C)C2=O)cc1`, the inhibition is 6.73%. For `CCOc1ccc(N2C(=O)Nc3ccccc3C2(O)C(=O)NCc2ccco2)cc1` (stereo not given) the value was 2.5%; for `Cc1ccc(SCC(=O)c2cc(C)c(OC(=S)N(C)C)c(C)c2)cc1`, -0.01%. For `CN1c2ccc(C=O)c3c(C=O)ccc(c23)N(C)C1(C)C` the value was 144% (active); for `COc1ccc(CN(C)Cc2nc3cc(OC)c(OC)cc3c(=O)[nH]2)c(OC)c1`, 85.4% (active); for `CC(C)(C)CC(C)(C)NCC(O)COCCOc1ccc(Br)cc1` (stereo not given), -1.57%. For `Cc1cc(C)c[n+](-c2nc3ccccc3nc2[N-]S(=O)(=O)c2cccs2)c1` the value was 5.77%. Regarding `NS(=O)(=O)c1ccc(N=Nc2c(O)[nH]c3ccc(Br)cc23)cc1`, the inhibition is 37.1% (active). For `Cc1noc(C)c1C(=O)NCC1COc2ccccc2O1` (stereo not given) the value was -7.18%.

On to `Oc1ccc2ccccc2c1N=Nc1nccs1`, for which the inhibition is 54.3% (active).

In the case of `[O-][n+]1c2c(nn1-c1ccc(Cl)c(Cl)c1)-c1nonc1CC2`, the inhibition is -0.16%. Consider `CCOC(=O)N1CCN(CC(=O)n2c(C)c(C)c3ccccc32)CC1`, for which the inhibition is 9.52%. For `C=CCOc1cccc(C2C(C(=O)c3ccc(C)o3)=C(O)C(=O)N2CCCn2ccnc2)c1` (stereo not given) the value was 0.01%; for `Oc1ccc(-c2onc3ccc(Cl)cc23)cc1`, 3.11%; for `CCOC(=O)C(Cc1ccccc1)NC(=O)CCC(=O)c1ccc(OC)cc1` (stereo not given), 6.1%. Consider `COc1ccc(CCn2c(=N)c(C(=O)NCC3CCCO3)cc3c(=O)n4cccc(C)c4nc32)cc1OC` (stereo not given), for which the inhibition was 1.5%. Take `CCn1c2c(c3ccc(OC)cc31)CCCC2=O`: the inhibition is 5.26%.

As to `COc1ccc(NC(=O)c2sccc2SCC#N)cc1`, the inhibition was 8.42%. For `COc1ccc(-c2onc3ccc(C(C)=O)cc23)cc1` the value was 178% (active). As to `CCN1C(=O)[C@@H]2[C@@H](c3ccc(-c4ccc(OC)cc4)c(OC)c3)N3CCC[C@@]3(C(=O)OC)[C@@H]2C1=O`, the inhibition was 4.65%. For `C=CCSc1nnc(N2C(=O)C(O)=C(C(=O)c3ccco3)C2c2ccc(F)cc2)s1` (stereo not given) the value was 51.8% (active); for `Cc1cccc(C)c1N1C(=O)CN(Cc2ccccc2)C1=S`, 5.52%. For `Clc1cc(NC2CCCCC2)ncn1` the value was 6.31%.

On to `O=S(=O)([N-]c1nc2ccccc2nc1-[n+]1ccc(Cc2ccccc2)cc1)c1ccc(Br)s1`, for which the inhibition is 82.6% (active). For `O=C1Nc2ccccc2/C1=C/c1ccnc2ccccc12` the value was 2.91%; for `CSc1ccc(CN(C)CC(=O)NCc2ccc(F)cc2)cc1`, 5.75%. Take `CSCCC(NC(=O)c1ccco1)C(=O)OCC(=O)Nc1ncc(Cl)c(C)c1Cl` (stereo not given): the inhibition is 17.7%. As to `CN(C)[C@@H]1C(=O)C(C(N)=O)=C(O)[C@@]2(O)C(=O)C3=C(O)c4c(O)ccc(Cl)c4[C@@H](O)[C@H]3C[C@@H]12`, the inhibition is 15.2%.

For the molecule `CC(=O)NNC(=O)c1csc(Cc2c(Cl)sc3ccc(Cl)cc23)n1`, the inhibition was 1.7%.

Consider `CC(=O)c1cnn(-c2cc(Oc3ccc(F)cc3)ncn2)c1C`, for which the inhibition was 2.24%. For `C#CCOCCOCCOCCNc1nc(N2CCN(C(=O)C([C@@H](C)CC)n3cc(C(N)COC(=O)C(F)(F)F)nn3)CC2)nc(N2CCN(C(=O)[C@H](Cc3ccc(O)cc3)n3cc(C(N)[C@H](C)CC)nn3)CC2)n1` (stereo not given in full) the value was 14.5%.

One may read the inhibition as the change of the read-out against control, counted positive when it falls.
